This is a sample that favours compounds with a hit; in the whole collection about 1.7% have one here.
Vif inh: inhibitors of HIV Vif. HEK293T cells, Vif self-association by quenched fluorescence, imaging, 24 h. inhibition, % at 7.49 µM. 340,000 compounds, 0.35% hits. AID 602346; in the data active = inhibition above about 50%, passing the limit was not always enough; inconclusive = no clear call, values can overlap the other calls; inactive = below about 31%
FGF22 binding: shifts melting point of recombinant human FGF22 | Q9HCT0 | recombinant FGF22 thermal shift, SYPRO orange fluorescence; percent of sucrose octasulfate shift, DMSO zero | activity (Tm shift, normalised), % at 9.99 µM | 340,000 compounds, 1.5% hits | AID 651658;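 active = mean Tm shift, scaled 0 neutral to 100 positive control, at about 1.3% or above, every replicate too, limit read from the data; inconclusive = no clear call, values can overlap the other calls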
Target sequence (Q9HCT0 whole entry, looked up): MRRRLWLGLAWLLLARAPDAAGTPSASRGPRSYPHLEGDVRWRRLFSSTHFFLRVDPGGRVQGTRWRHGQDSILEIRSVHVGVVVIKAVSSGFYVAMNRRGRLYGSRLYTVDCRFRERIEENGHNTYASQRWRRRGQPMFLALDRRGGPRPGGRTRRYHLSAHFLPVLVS
F508del corr: CFTR F508del correction in bronchial cells; CFBE cells, YFP halide quenching; stimulated with forskolin plus potentiator P3; % fluorescence drop versus neutral controls; 350,000 compounds, 0.36% hits; activity (quench increase), % at 7.58 µM;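 active = mean added fluorescence quench of at least 8% versus neutral control, with both replicates also reaching 8%; inconclusive = only one of the mean or replicate conditions met; inactive = mean below 8% and not both replicates reaching 8%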;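 note: cells transiently co-express mutant CFTR-F508del with the halide-sensitive YFP; corrector assay measuring rescue of mutant channel to the surface after 24 h compound exposure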
Of the large screens only hits and unclear results are named; the others gave an inactive call.

C[C@@H]1CN([C@H](C)CO)S(=O)(=O)c2ccc(C3=CCCC3)cc2O[C@@H]1CN(C)C(=O)c1cnccn1	none (no result: Vif inh)
C=CC[C@@H](CC(=O)N(CCO)Cc1ccccc1)C(=O)N[C@H](COC(=O)[C@@H](CC=C)Cc1ccc(F)cc1)C(C)(C)C	Vif inh 55
O=C(O)c1ccccc1NC(=O)c1cc(-c2ccccc2)nc2ccccc12	FGF22 binding 3.9
Cn1c(SCC(=O)N2CCCC2=O)nnc1-c1ccccc1F	FGF22 binding 43
Cc1noc(C)c1S(=O)(=O)N(C)C[C@@H]1OCCCC[C@H](C)Oc2ccc(NS(=O)(=O)c3ccccc3)cc2C(=O)N([C@H](C)CO)C[C@@H]1C	none (no result: Vif inh)
CC1CCCCC12NC(=O)N(CC(=O)Nc1ccc(S(=O)(=O)N3CCOCC3)cc1)C2=O (stereo not drawn)	none (no result: FGF22 binding, F508del corr)
CCS(=O)(=O)Nc1ccc2c(c1)C(=O)N(C)[C@H]1CC[C@@H](CC(=O)Nc3ccccc3)O[C@@H]1CO2	none (no result: Vif inh)
O=C(Cc1ccccn1)NCC[C@H]1CC[C@@H](NC(=O)Nc2ccccc2)[C@H](CO)O1	none (no result: Vif inh)
CC=Cc1ccc2n(c1=O)C[C@@H]1[C@@H](CO)[C@H](C(=O)N[C@H](C)c3ccccc3)[C@H]2N1CC (mixture of isomers)	none (no result: Vif inh, F508del corr)
CO[C@H]1CN(C)C(=O)c2cc(NC(=O)NC(C)C)ccc2OC[C@@H](C)N(C(=O)CC2CC2)C[C@H]1C	none (no result: Vif inh)
OCCC1CN(Cc2ccn[nH]2)CCN1Cc1ccc(F)c(F)c1 (stereo not drawn)	none
Cc1ccsc1C1NC(=O)c2c(sc3c2CCN(C)C3)N1 (stereo not drawn)	none
COc1ccc(/C=N/NC(=O)c2cccnc2)cc1	none (no result: Vif inh)
O=C(COc1ccc(F)cc1)Nc1nc(-c2ccccn2)cs1	none
O=C(CC(=O)Nc1ccc(Cl)cc1Cl)Nc1ccc(Cl)cc1Cl	none (no result: Vif inh)
COc1cccc(NC(=O)c2cccc(NC(=O)c3ccco3)c2)c1	FGF22 binding 43
COCC(=O)N1C[C@H](C)[C@@H](OC)CN(C)C(=O)c2ccc(NS(C)(=O)=O)cc2OC[C@@H]1C	none (no result: Vif inh)
CN1C(=O)c2cc(NC(=O)c3ccccc3)ccc2OC[C@@H]2O[C@H](CC(=O)NC3CCCC3)CC[C@H]21	none (no result: Vif inh)
CC1CCCCC12NC(=O)N(CC(=O)Nc1ccccc1N1CCOCC1)C2=O (stereo not drawn)	FGF22 binding 43
C[C@@H]1CN([C@H](C)CO)S(=O)(=O)c2ccc(C#Cc3cccnc3)cc2O[C@H]1CN(C)C(=O)CN(C)C	none (no result: Vif inh)
O=C(c1cc(-c2ccncc2)nc2c(Cl)cccc12)N1CCN(c2ccccc2F)CC1	F508del corr 13.8
COc1cccc(C(=O)Nc2ccc3c(c2)C(=O)N(C)[C@@H]2CC[C@@H](CC(=O)NCC(F)(F)F)O[C@@H]2CO3)c1	none (no result: Vif inh)
S=C1NCCOCCOCCOCCOCCNC(=S)N2CCOCCOCCN1CCOCC2	none
CC1=CC(C)(C)N(C(=O)CCl)c2ccccc21	none (no result: Vif inh)
COc1cc(SC)ccc1C(=O)N1CCN(c2ccccc2OC)CC1	F508del corr 14.5
COC(=O)c1ccc(Oc2coc3cc(OCc4cnn(-c5ccccc5)c4)ccc3c2=O)cc1	Vif inh 142 (no result: FGF22 binding, F508del corr)
Cn1cc(CN2CCN(c3ccc(Cl)cn3)CC2)c(-c2ccccc2F)n1	none
Cc1ccc(S(=O)(=O)N2CCN(C(=O)CN(Cc3ccco3)Cc3cccs3)CC2)cc1	F508del corr 29.4
Cc1nonc1CN(C)C(=O)c1ccc(OC2CCN(Cc3ccccn3)CC2)cc1	FGF22 binding 44.0
O=C(C[C@H]1C=C[C@H](NC(=O)C2CCOCC2)[C@H](CO)O1)Nc1nccs1	none (no result: Vif inh, FGF22 binding)
C[C@@H]1CCCCO[C@@H](CN(C)S(=O)(=O)c2cccs2)[C@H](C)CN([C@@H](C)CO)C(=O)c2cc(NC(=O)Nc3ccc(C(F)(F)F)cc3)ccc2O1	none (no result: Vif inh)
C[C@H](CO)N1C[C@H](C)[C@@H](CN(C)Cc2ccc(-c3ccccc3)cc2)Oc2c(NC(=O)C3CC3)cccc2C1=O	FGF22 binding 147.9 (no result: Vif inh)
Cc1ccc(-c2cc(C(=O)OCC(=O)N(C)C3CCS(=O)(=O)C3)c3ccccc3n2)o1 (stereo not drawn)	FGF22 binding 43
COC(=O)CCCCCCC(=O)Nc1ccc(NC(=O)CCCC[P+](c2ccccc2)(c2ccccc2)c2ccccc2)cc1	none (no result: Vif inh)
OCCNCCSc1ccc(Cl)cc1	FGF22 binding 43
CCCNC(=O)C[C@@H]1C[C@H]2c3cc(NC(=O)COC)ccc3O[C@H]2[C@@H](CO)O1	none (no result: Vif inh)
COCCNC(=O)C[C@@H]1CC[C@H]2[C@@H](COC[C@H](O)CN2C(=O)Nc2ccc3c(c2)OCO3)O1	none (no result: Vif inh)
CN1CCc2c(sc3c2C(=O)NC(c2cccs2)N3)C1 (stereo not drawn)	Vif inh 79.8
CCCC#Cc1cnc2c(c1)C(=O)N([C@@H](C)CO)C[C@@H](C)[C@H](CN(C)C(=O)c1ccc3c(c1)OCO3)O2	none (no result: Vif inh)
Cc1ccc(-c2ccc(C3[C@@H]4CN(S(=O)(=O)c5cccc(C)c5)C[C@H]3N4)cc2)cc1 (stereo partly drawn)	none (no result: Vif inh, FGF22 binding)
CCOC(=O)Cc1cnc(NC(=O)CSc2nc(C)cc(C)n2)s1	FGF22 binding 44
COc1ccc(/C=C/CN2CCN(CC(C)C)C(CCO)C2)cc1 (stereo not drawn)	FGF22 binding 44.0
COC(=O)C[C@H]1CC[C@H]2[C@H](COc3ccc(NC(=O)c4cccc(Cl)c4)cc3C(=O)N2C)O1	none (no result: Vif inh, F508del corr)
COCCOC(=O)/C(=C/c1ccc(OC(=O)c2ccccc2)cc1)C(C)=O	none (no result: FGF22 binding, F508del corr)
C[C@@H]1CN([C@H](C)CO)C(=O)c2cc(NC(=O)C3CCCCC3)ccc2O[C@@H](C)CCCCO[C@@H]1CN(C)Cc1ccc2c(c1)OCO2	none (no result: Vif inh)
O=C(Nc1nccs1)c1ccc(Br)o1	none (no result: FGF22 binding, F508del corr)
Cc1cccc(CN(C)C[C@H]2OCc3cn(nn3)CCCC(=O)N([C@H](C)CO)C[C@H]2C)c1	none (no result: Vif inh)
Cc1ccccc1CC(=O)Nc1ccon1	none
Cc1cc(CN(C)C(=O)c2ccc(OC3CCN(Cc4ccccn4)CC3)cc2)on1	none
CCNC(=O)c1ccc(C2SCC(=O)N2Cc2ccco2)cc1 (stereo not drawn)	none (no result: FGF22 binding, F508del corr)
COc1ccc(NC(=O)N(C)C[C@H]2Oc3ncc(-c4cccnc4)cc3C(=O)N([C@H](C)CO)C[C@@H]2C)cc1	none (no result: Vif inh)
CN(Cc1ccccc1)C(=O)c1cc2ccccc2o1	none
COc1ccc(NC(=O)c2ccc3c(c2)NC(=O)CS3)cc1	none
Cc1ccc(S(=O)(=O)Nc2ccc3c(c2)CC(=O)N([C@H](C)CO)C[C@@H](C)[C@@H](CN(C)C(=O)Nc2ccc4c(c2)OCO4)O3)cc1	none (no result: Vif inh)
COc1ccc(NC(C)=O)cc1S(=O)(=O)N1CCn2cccc2C1C (stereo not drawn)	none
O=C1CSC(=S)N1N=Cc1cccc2ccccc12	none
C/C=C/c1ccc([C@H]2[C@@H](CN(C)C(=O)CC)N(C(=O)NCCC)[C@H]2CO)cc1	none (no result: Vif inh)
CCn1nc(C)c(Br)c1-c1nc(CS(=O)(=O)c2ccsc2)no1	Vif inh 56.0
